Among the data in PubChem BioAssay are composite z-score values, retold here.

This assay concerns wheat germ agglutinin (Triticum aestivum), Alexa647-labelled. The experiment in a line: Alexa647-WGA lectin binding to printed small molecules – biochemical, small-molecule microarray, 635/667 nm fluorescence, artefact control for SMM control-protein annotation, profiling panel (AID 1140).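 Note: score merges 667 nm feature emission with signal to noise over triplicate slides.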 The following applies: WGA-A647 binding, 635 nm fluorescence, higher = more signal.
As to `CC(C)NC(=O)[C@@H]1c2ccccc2C(=O)N(Cc2cc(C(F)(F)F)cc(C(F)(F)F)c2)[C@H]1c1ccc(CO)cc1`, the composite z-score came to 0.375.

`O=C(CS)NCCCCCNC(=O)[C@@H]1C[C@@H]2C(=O)N3CCC[C@H]3C(=O)N2[C@@H]1c1ccc(O)cc1`: the composite z-score was -0.339.

`CCCCC=C[C@@H](NC(=O)CCc1ccccc1)c1ccccc1` returned a composite z-score of 1.07.

Regarding `COCCOC(=O)N1C(=O)[C@@]2(c3cc(C#Cc4ccc(OC)cc4)ccc31)[C@H](C(=O)N1CCc3cc(OC)c(OC)cc3C1)[C@H]1C(=O)O[C@H](c3ccccc3)[C@H](c3ccccc3)N1[C@@H]2c1ccc(OCCO)cc1`, the composite z-score came to 0.596.

The compound `OCc1ccc(-c2cc[n+](Cc3cccc(OC(F)(F)F)c3)cc2)cc1` displayed a composite z-score of 0.528.

On to `O=C(Nc1cc(Br)ccc1C(=O)NCc1cccc(O)c1)c1ccccc1`, for which the composite z-score was 1.01.

The compound `COC(=O)c1ccc(OC)c(/C=C\CC(CCc2ccccc2)OC(C)=O)c1` (stereo unspecified) came in with a composite z-score of 0.476.

`O=C1C[C@@](C(=O)O)(c2ccc([N+](=O)[O-])cc2)[C@@H](c2ccc(CO)cc2)N1CC12CC3CC(CC(C3)C1)C2` returned a composite z-score of 1.02.

In the case of `CO[C@H]1O[C@H](CO)[C@@H](OC(=O)Nc2cccc(F)c2)[C@H](OC(=O)Nc2ccc3c(c2)OCO3)[C@H]1OC(=O)Nc1ccc2c(c1)OCO2`, the composite z-score amounted to 1.15.

Take `COc1ccc([Si](C)(C)[C@H]2[C@H](CCO)O[C@@]3(C(=O)N(Cc4cccc(N5CCOC5=O)c4)c4ccccc43)[C@@H]2C)cc1`: the composite z-score was found to be 0.63.

In turn, `COC(=O)C(CC#Cc1ccc2c(c1)[C@]1(C(=O)N2)[C@H](c2ccccc2OCCO)N2[C@H](c3ccccc3)[C@H](c3ccccc3)OC(=O)[C@H]2[C@@H]1C(=O)Nc1nc2ccccc2s1)C(=O)OC` registered a composite z-score of 1.29.
